The record followed here is PubChem BioAssay AID799 (SRMLSC, 2007).

The whole screen tested about 140,000 compounds, of which about 840 (0.6%) were called active. The list comes from a sample in which actives are over-represented; it also holds similar structures and randomly drawn compounds. Unmarked numbers belong to inactive results.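 The calls were made as follows: active = viability gain under doxorubicin at or above a set limit, the compound median plus 3 SD (cut at about 4.7% in these data); inactive = the rest.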

A short description of this assay: protection of MRP-1-high cells against doxorubicin toxicity – H69AR cells, CellTiter-Glo, MRP-1 activator project, primary screen (AID 799).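 Also: MRP-1 overexpressing cells given doxorubicin 25 µM after compound pretreatment; 18-22 h compound pretreatment then 72 h with doxorubicin before readout; 0% = doxorubicin-only wells and 100% = vehicle-treated cells without doxorubicin.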 As to conditions: viability rescue, at 10 µM, active compounds read high.
For `COC(=O)N/N=C/c1ccc(-c2ccc(Cl)c(Cl)c2)o1`, the viability increase was 9.18% (active).
Regarding `Cc1nnc(-c2ccc(Oc3ccc(C)c(C)c3)c([N+](=O)[O-])c2)o1`, the viability increase is -1.23%.
On to `COc1ccc(-c2nn(-c3ccccc3)cc2C(=O)Nc2nc(CC(C)=O)ns2)cc1`, for which the viability increase is 6.77% (active).
In the case of `Cc1cc(NC(=O)CCC2COc3ccccc3O2)no1` (stereo not given), the viability increase is 0%.
As for `COc1ccc(CC(=O)Nc2ccc(C(=O)NC(C)(C)C)cc2)cc1`, the viability increase was 0.14%.
For `Cc1ccc(C2=N/C(=C\c3ccc(OS(=O)(=O)c4ccc(C)cc4)cc3)C(=O)O2)cc1` the value was -1.26%; for `COc1ccc(-c2csc(NC(=O)CCCc3cccs3)n2)cc1`, 3.87%; for `CC(C)(C)CC(C)(C)NCC(O)COCCOc1ccc(Br)cc1` (stereo not given), -4.69%.
As for `COC(=O)CN1C(=S)N(c2ccccc2)C(=O)C1CC(=O)Nc1ccc(Cl)cc1` (stereo not given), the viability increase is -1.37%.
Consider `CCCc1ccc(-c2c(C)sc(NC(=O)c3ccnn3C)c2C#N)cc1`, for which the viability increase is -1.28%.
For `Cc1cccc(C(=O)Nc2ccc(CC(=O)O)cc2)c1`, the viability increase is -0.27%.
In the case of `CCc1nnc(NC(=O)CCC(=O)O)s1`, the viability increase was 0.72%.
`CC1CCN(C(=O)c2ccc(S(=O)(=O)Cc3cc(F)ccc3F)c([N+](=O)[O-])c2)CC1`: the viability increase was -4.87%.
Consider `CSCC[C@H](NC(=O)OC(C)(C)C)C(=O)N/N=C/c1cc2ccc(C)cc2nc1Cl`, for which the viability increase is -3.12%.
For the compound `Cc1ccn(-c2cccc(-n3ccc(C)n3)n2)n1`, the viability increase was 1.12%.
The figure for `Cc1[nH]n(-c2ccccc2)c(=O)c1/C=N/NC(=O)c1ccoc1C` is -1.54%.
As for `Cc1c(CCO)sc[n+]1CC(=O)OC12CC3CC(CC(C3)C1)C2`, the viability increase was -0.72%.
As for `O=C(NCCNc1ccc([N+](=O)[O-])cc1)c1cccc2c(Br)cccc12`, the viability increase is 1.47%.
Turning to `O=c1cc(CN2CCN(c3cccc(Cl)c3)CC2)c2cc3c(cc2o1)CCCC3`, the viability increase is 6.01% (active).
With `CCC1(C)Cc2c(sc3[nH]c(=S)n(Cc4ccccc4)c(=O)c23)CO1` (stereo not given), the viability increase is -3.87%.
In the case of `CSCCC(NC(=O)c1cc([N+](=O)[O-])cc([N+](=O)[O-])c1)c1nc2ccccc2[nH]1` (stereo not given), the viability increase was -3.92%.
The figure for `O=C1N/C(=C/c2cccn2-c2ccccc2)C(=O)N1c1cccc(Cl)c1` is -0.22%; for `COc1ccc(/C=C/C(=O)Nc2c(C)nn(C)c2C)cc1COc1ccc(Br)cc1` it is 7.14% (active).
With `O=C(NCc1ccccc1Cl)C1CCC(CNc2c(N3CCCCC3)c(=O)c2=O)CC1` (stereo not given), the viability increase was -1.61%.
`COc1ccccc1C(=O)Nc1ccc(OCc2nnc3c4ccccc4c(C)nn23)cc1`: the viability increase is 0.29%.
In the case of `COc1cc(Cl)c(C)cc1NC(=O)COC(=O)c1cc(SC)ccc1Cl`, the viability increase was -0.15%.
The figure for `CCC1CCCCN1C(=S)Nc1ccc(SC(F)F)cc1` (stereo not given) is 1.82%; for `CC(C)c1nnc(NC(=O)C2CCCN2S(=O)(=O)c2ccc(Cl)cc2)s1` (stereo not given) it is -0.99%; for `Cc1ccc(CSCC(N)C(=O)O)cc1` (stereo not given) it is 1.44%.
Regarding `O=S(=O)(NCCSc1ccccn1)c1ccc(Cl)cc1`, the viability increase is 0.85%.
As to `CCOP(=O)(OCC)C(Nc1cccc(C)c1)c1ccc(F)cc1` (stereo not given), the viability increase was 0.43%.
In the case of `Cc1cccc(CC(=O)N2CCN=C2SCc2ccc([N+](=O)[O-])cc2)c1`, the viability increase was -3.9%.
For `CC(C)CNC(=O)COC(=O)/C=C/c1ccco1`, the viability increase was 1.16%.
On to `COc1ccc(NC(=O)CCN2CCCC2)c(OC)c1`, for which the viability increase is 1.66%.
For `C/C(=N/NC(=O)CSc1ccccn1)c1ccc([N+](=O)[O-])cc1` the value was 5.38% (active); for `COc1cccc(/C=N/NC(=O)c2[nH]nc3c2CCc2ccccc2-3)c1O`, -0.29%; for `CC(C)COP(=O)(c1ccc(N(C)C)cc1)C(Nc1ccccc1)c1cccnc1` (stereo not given), -3.48%.
With `CC1(C)CC(=O)C2=C(C1)N=C1SCCC(=O)N1C2c1ccc(C(F)(F)F)cc1` (stereo not given), the viability increase was 9.27% (active).
For the compound `COc1ccc(Cl)cc1NC(=O)Cn1nc(-c2ccc(C)cc2)n(C)c1=S`, the viability increase was -3.24%.
Take `CCOc1ccc(Br)cc1CSC(=N)N`: the viability increase is 0.81%.
In the case of `Cc1ccc(CC2S/C(=C(/C#N)C(=O)N3CCOCC3)N(c3ccccc3)C2=O)cc1` (stereo not given), the viability increase is 7.14% (active).
The figure for `CCOc1ccc(Oc2nc(C)cc(OC)n2)nn1` is 0.08%.
Consider `CC(C)CNC(=O)C(=O)Nc1ccc(N(C)C)cc1`, for which the viability increase was 0%.
In the case of `CCCCCC(=O)Nc1ccc(S(=O)(=O)Nc2ccc(Cl)nn2)cc1`, the viability increase is 6.79% (active).
On to `Cn1nnc(NC(=O)CSc2ncn[nH]2)n1`, for which the viability increase was -0.73%.
On to `O=C1CSC2=NCN(c3ccccc3)CN12`, for which the viability increase is 8.4% (active).
With `CC(C)CN(C(=O)CN1CCN(S(=O)(=O)c2ccccc2)CC1)c1c(N)n(CC(C)C)c(=O)[nH]c1=O`, the viability increase is 0.86%.
As for `CCOc1ccc(/C=N/OCC(=O)NCc2cccs2)cc1`, the viability increase was 0%.
For the compound `CCOC(=O)NC(=O)CSc1nnc(SCCC(=O)O)s1`, the viability increase is 1.73%.
For `Cc1ccc(C(c2sc3nc(C)nn3c2O)N2CCN(c3ccc(F)cc3)CC2)cc1` (stereo not given) the value was -2.22%; for `COc1ccc([N+](=O)[O-])cc1NC(=O)COC(=O)/C=C/c1ccco1`, 7.08% (active).
The figure for `CCN(CC)CCNCc1ccc(OCc2ccc(Cl)nc2)c(OC)c1` is 1.21%.
With `Cc1noc(/C=C/N(C)C)c1S(=O)(=O)N1CCCC(C(=O)NCc2ccco2)C1` (stereo not given), the viability increase is 8.37% (active).
As for `CCN(CC)c1ccc([N+](=O)[O-])cc1C(=O)O`, the viability increase was 0.59%.
For `CCc1nnc(NC(=O)C2CCCN2S(=O)(=O)c2ccccc2)s1` (stereo not given) the value was 12.4% (active); for `COc1ccc(-n2ncc3c(N4CCc5ccccc54)ncnc32)cc1`, -1.22%; for `Cc1ccccc1N/C(SCc1ccc(Cl)cc1)=C(/C#N)C(N)=O`, -2.62%.
The figure for `O=C(O)c1cccc(N=NN2CCCCCC2)c1` is -1.92%; for `O=C(NCC(F)(F)F)Nc1nnc(C(F)(F)F)s1` it is 7.12% (active); for `O=C(Nc1ccn(Cc2ccc(F)cc2)n1)c1ccncc1` it is 1.75%.
`Cc1ccc(-c2c(C)n([O-])c3c([n+]2=O)CCC3)cc1`: the viability increase was -0.22%.
Consider `CCCc1c(C)nc2c(Br)cccc2c1Cl`, for which the viability increase was 0.38%.
With `CC(C)(C)N(Cc1ccccc1)C(=O)COC(=O)CCc1c[nH]c2ccccc12`, the viability increase was -1.32%.
In the case of `CCOC(=O)C(NC(=O)CC(C)C)(Nc1sc2c(c1C(N)=O)CCCC2)C(F)(F)F` (stereo not given), the viability increase is -2.1%.
Regarding `CCCOc1ccc(Cn2ccnc2)cc1[N+](=O)[O-]`, the viability increase was -1.18%.
The figure for `O=C(NCc1cccs1)C(=O)NCC1OCCCN1S(=O)(=O)c1ccc(F)cc1` (stereo not given) is -1.49%; for `CC(NC(=O)COC(=O)C1CCN(S(=O)(=O)c2ccccc2C(F)(F)F)CC1)c1ccccc1` (stereo not given) it is -1.86%.
For the compound `Cc1ccc(C(C[N+](=O)[O-])c2c(C)cc3ccccn23)cc1` (stereo not given), the viability increase was -4.62%.
Take `CC(=O)Nc1ccn(Cc2c(F)cccc2Cl)n1`: the viability increase is -1.03%.
The figure for `Cc1cc(C)c(NC(=S)N2CCCC2C(=O)O)c(C)c1` (stereo not given) is 0.6%.
In the case of `CCC1(C)Cc2c(sc3nc(SC)nc(N)c23)CO1` (stereo not given), the viability increase was -0.12%.
Turning to `O=C(CSCc1ccc(Cl)cc1)N1CCCCC1`, the viability increase is 0.74%.
Regarding `N=C(N)SCc1cccc2ccccc12`, the viability increase was 8.11% (active).
As for `CCc1nccn1S(=O)(=O)c1cccc([N+](=O)[O-])c1`, the viability increase was 1.01%.
With `COc1ccc(-n2ncc3c(N4CCCc5ccccc54)ncnc32)cc1`, the viability increase is 10.8% (active).
Turning to `CCN(C(=O)CSc1ncn[nH]1)c1cccc2ccccc12`, the viability increase is 1.04%.
The figure for `CN(Cc1cccs1)C(=O)Cc1c[nH]c2ccccc12` is -2.21%.
For the compound `COc1nc(NCc2ccc(Cl)cc2)nc(OC)n1`, the viability increase is 5.12% (active).
`CCOc1ccc(Nc2nc(Cl)nc(N3CCN(c4ccc(OC)cc4)CC3)n2)cc1`: the viability increase was 1.19%.
As to `COC(=O)c1onc(-c2c(OC)cc(OC)cc2OC)c1C(=O)OC`, the viability increase is 1.1%.
The figure for `COc1cc(C(=O)Nc2cc(C(F)(F)F)ccc2N2CCOCC2)ccc1O` is -4.55%; for `COc1ccc(OC)c(-c2c(=O)n(OCc3ccccc3Br)c3ccccc3[n+]2[O-])c1` it is -1.16%.
On to `Cc1ccc(C)c(NS(=O)(=O)c2ccc(OCC(=O)NCc3cccnc3)cc2)c1`, for which the viability increase was -4.52%.
For the compound `Clc1cccc(CN2COc3c(cc(Cl)c4cccnc34)C2)c1`, the viability increase was -5.22%.
As to `COc1ccc(N2CCN(Cc3cc(=O)oc4ccc5ccccc5c34)CC2)cc1`, the viability increase was -1.38%.
Consider `Cn1ncc(Br)c1C(=O)NCc1cccs1`, for which the viability increase is -2.03%.
As for `O=C(Nc1ccn(Cc2ccccc2F)n1)c1ccc(COc2ccc(Cl)cc2Cl)o1`, the viability increase was 10.6% (active).
The figure for `Cc1ccc(C(=O)Cc2nnc(C)s2)cc1` is -2.89%.
The figure for `Cc1cccnc1NC(=O)CSc1nnc(COc2ccc(C(C)C)cc2)n1C` is 0.08%.
Turning to `Cc1ccsc1C(=O)N/N=C/c1ccc([N+](=O)[O-])cc1`, the viability increase is 0.85%.
As for `O=C(Cn1nnc(-c2ccccc2)n1)N/N=C/c1ccc(-c2ccc(Cl)cc2)o1`, the viability increase was -1.7%.
With `COc1ccc(NC(=O)CC2COc3ccccc3O2)c(OC)c1` (stereo not given), the viability increase is 4.96% (active).
Take `COc1ccc(NS(=O)(=O)c2ccc(NC(=S)NC(=O)/C=C/c3ccc(C)cc3)cc2)nn1`: the viability increase is -3.16%.
Consider `Cc1ccc(-n2[nH]c(C)c(/C=N/NC(=O)c3cccc([N+](=O)[O-])c3)c2=O)cc1C`, for which the viability increase was -4.06%.
Regarding `CN(C)S(=O)(=O)c1ccc(N2CCCC2=O)c([N+](=O)[O-])c1`, the viability increase was -1.68%.
